# Bead autofluor – flagged as autofluorescent in microsphere protease counterscreen; 3.1% of 360,000 active; fluorescence intensity (test concentration not listed); compound autofluorescence counterscreen, microsphere flow cytometry; hits give high values; in the data active = fluorescence intensity above about 16000; inconclusive = no clear call, values can overlap the other calls
# BoNT-A LC inh2 – inhibitors of Botulinum neurotoxin A light chain protease | multiplex microsphere protease substrate cleavage, flow cytometry | inhibition, % at 10 µM | 0.17% of 360,000 active; also: plate controls were buffer without enzyme for full effect and enzyme alone for no effect
# Anthrax LF prot – inhibitors of Bacillus anthracis lethal factor protease; P15917; multiplex microsphere protease cleavage assay, LF; inhibition, % at 10 µM; 0.12% of 360,000 active; also: plate controls were buffer without enzyme for full effect and enzyme alone for no effect
# Target sequence (P15917 whole entry, looked up): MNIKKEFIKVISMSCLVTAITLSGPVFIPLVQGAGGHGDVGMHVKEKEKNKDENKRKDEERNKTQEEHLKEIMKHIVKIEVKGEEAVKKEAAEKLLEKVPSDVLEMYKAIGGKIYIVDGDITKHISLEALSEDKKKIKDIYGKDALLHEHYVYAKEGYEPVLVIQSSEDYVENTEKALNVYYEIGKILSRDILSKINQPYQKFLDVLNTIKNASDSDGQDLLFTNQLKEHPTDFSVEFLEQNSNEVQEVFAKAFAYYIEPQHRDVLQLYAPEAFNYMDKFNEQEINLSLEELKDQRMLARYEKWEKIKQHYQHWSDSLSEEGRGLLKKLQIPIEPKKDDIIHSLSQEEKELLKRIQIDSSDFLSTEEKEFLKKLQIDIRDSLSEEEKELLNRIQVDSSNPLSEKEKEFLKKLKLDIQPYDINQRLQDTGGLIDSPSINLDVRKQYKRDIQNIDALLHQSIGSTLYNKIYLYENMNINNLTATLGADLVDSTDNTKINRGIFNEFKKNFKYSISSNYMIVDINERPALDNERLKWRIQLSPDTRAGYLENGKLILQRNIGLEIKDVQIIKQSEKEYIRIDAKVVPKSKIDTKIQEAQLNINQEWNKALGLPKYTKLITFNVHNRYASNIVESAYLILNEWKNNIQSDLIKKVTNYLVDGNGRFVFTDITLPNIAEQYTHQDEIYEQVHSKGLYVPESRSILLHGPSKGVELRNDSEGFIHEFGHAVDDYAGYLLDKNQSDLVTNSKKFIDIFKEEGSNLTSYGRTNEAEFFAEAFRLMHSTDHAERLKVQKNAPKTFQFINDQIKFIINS
# PriA SSB inh – K. pneumoniae PriA-SSBct interaction inhibition. AID 1272365. 0.6% of 430,000 active. AlphaScreen SSBct-PriA binding, biotinylated peptide. inhibition, % at 33 µM; in the data active = inhibition mostly above about 37%, no sharp cut-off; inactive = mostly below about 20%;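 also: plate controls were negative control peptide for no effect and reference peptide for full effect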
# BoNT-F LC inh – inhibitors of Botulinum neurotoxin F light chain protease. Multiplex microsphere protease cleavage assay, flow cytometry. inhibition, % at 10 µM. 0.22% of 360,000 active; in the data active = inhibition above about 35%, passing the limit was not always enough; inconclusive = no clear call, values can overlap the other calls; also: plate controls were buffer without enzyme for full effect and enzyme alone for no effect
# BoNTA LC inh 1 – BoNT/A light chain protease inhibition; multiplex microsphere protease assay, flow cytometry; shares compounds with BoNT-F LC inh; inhibition, % at 10 µM; 3% of 720 active; in the data active = inhibition above about 32%
# BoNTF LC inh 1 – inhibitors of Botulinum neurotoxin F light chain protease. shares compounds with BoNT-F LC inh. multiplex microsphere protease cleavage assay, flow cytometry. inhibition, % at 10 µM. 720 tested, under 10 active. AID 602140; call rule not given here
# Anthrax LF CP1 – Bacillus anthracis lethal factor protease inhibition; shares compounds with BoNT-F LC inh; multiplex microsphere protease cleavage assay, LF; inhibition, % at 10 µM; 720 tested, under 10 active; AID 602142; call rule not given here
# The depositor's hits bear a star; ? = inconclusive; . = no result given. Rows were chosen to be rich in hits. Some 3.1% of all compounds tested hit in one or more screens of this group. Rule as the data show it, unless noted: active = inhibition above about 30%; inconclusive = no clear call, values can overlap the other calls; inactive = below that.
SMILES,Bead autofluor,BoNT-A LC inh2,Anthrax LF prot,PriA SSB inh,BoNT-F LC inh,BoNTA LC inh 1,BoNTF LC inh 1,Anthrax LF CP1
S=c1[nH]nc(C2CCCCC2)n1/N=C/c1ccc(Br)cc1,3651,-2,-11,.,5,.,.,.
COc1ccc(-c2oc(=O)n(C)c2-c2ccc(OC)cc2)cc1,2904,7,7,35,90*,0,-6,-4
Cc1ccc(-c2noc(-c3cccn(CC(=O)Nc4ccc(C#N)cc4)c3=O)n2)cc1,.,.,.,-1,.,.,.,.
COc1ccc(C(=O)NCC(=O)NN=Cc2cn(C)c3ccccc23)cc1OC,.,.,.,8,.,.,.,.
Cc1cc(OC2CCN(S(=O)(=O)c3cc4c5c(c3)CCN5C(=O)CC4)CC2)cc(=O)o1,.,.,.,1,.,.,.,.
Cc1onc(-c2ccccc2)c1C(=O)N1CCCN2C(=O)c3ccccc3C21 (stereo not given),5529,0,-3,7,1,1,-1,2
C=CCSc1nc(-c2ccc3c(c2)OCO3)cc(C(F)(F)F)c1C#N,10622,31*,16,4,17,4,-1,4
COc1ccccc1Oc1ccc2c(c1)C(=O)N(CC(=O)O)C2=O,3877,-1,2,-8,38*,-1,1,-1
COc1ccc(CCN2C(=O)C3C4C=CC(C5CC45)C3C2=O)cc1OC (stereo not given),4674,0,2,3,4,.,.,.
CCNC(=S)NNC(=O)c1cccnc1,6606,-1,-3,5,-17,.,.,.
Cc1ccc(SCCC(=O)Nc2ccccc2C(=O)NC2CCCCC2)cc1,2115,4,0,-3,39*,-3,-8,-1
CCOc1cc(CNCC2CCCN2CC)cc(Cl)c1OC (stereo not given),3198,0,2,-8,2,.,.,.
COC(=O)C1=C(C)NC2=C(C(=O)CCC2)C1c1cccc(C)n1 (stereo not given),10380,-2,0,-5,-8,.,.,.
O=C(NCc1ccccc1)c1noc2c1CCCC2,5510,5,5,7,35*,0,-6,2
COCc1cc(CN2CCCC(C(=O)c3cccc(C(F)(F)F)c3)C2)ccc1OC (stereo not given),3106,4,-2,-16,43*,-2,0,-3
Cc1cnc2n(c1=O)C(CC(=O)N1CCC(Cc3ccccc3)CC1)CS2 (stereo not given),.,.,.,0,.,.,.,.
COc1ccc(OC)c(-c2nc3cc4ccccc4cc3nc2-c2ccccc2)c1,2721,62*,22,-10,17,34*,7,26
Cc1c(C(N)=O)sc2nc(-c3ccc(F)cc3)cn12,.,.,.,-3,.,.,.,.
O=C(CSCc1ccccc1)Nc1nc2c(s1)CCc1ccccc1-2,.,.,.,-3,.,.,.,.
COc1ccc(OCCS(=O)(=O)N(Cc2ccccc2)c2ccccc2)cc1,.,.,.,-6,.,.,.,.
CC1CCc2c(C(=O)Nc3ncc(Cc4ccccc4)s3)csc2C1 (stereo not given),.,.,.,-2,.,.,.,.
Cc1ccc(CN(C(=O)c2cccs2)C2CCS(=O)(=O)C2)cc1 (stereo not given),6002,-1,-1,-5,7,.,.,.
CC1CCCCN1S(=O)(=O)c1ccc(NC(=O)c2cccc(-n3cnnn3)c2)cc1 (stereo not given),8266,2,-12,-12,18,.,.,.
COc1cc([N+](=O)[O-])ccc1NC(=O)CSc1cccc2cccnc12,.,.,.,-11,.,.,.,.
COc1ccc(C(CNC(=O)CCOc2ccccc2)N(C)C)cc1 (stereo not given),.,.,.,-11,.,.,.,.
SMILES,Bead autofluor,BoNT-A LC inh2,Anthrax LF prot,PriA SSB inh,BoNT-F LC inh,BoNTA LC inh 1,BoNTF LC inh 1,Anthrax LF CP1
Cc1ccc(S(=O)(=O)NCc2ccc(C(=O)NC3CC3)cc2)cc1,9834,4,6,-10,-4,.,.,.
Oc1ccccc1-c1nnc(-c2ccc(C(F)(F)F)cc2)o1,3316,1,1,-13,35*,0,-3,1
COc1cccc(NC(=O)c2oc3ccccc3c2NC(=O)C(C)(C)C)c1,6579,44*,-14,-38,53*,-1,-3,0
CCCNC(=O)C(=O)NCCc1ccc2c(c1)CCCN2CCC,.,.,.,3,.,.,.,.
CCC(C)(C)n1nnnc1C(c1cc2ccc(OC)cc2[nH]c1=O)N1CCCCC1 (stereo not given),10987,2,-6,-11,3,-2,0,-5
Cc1ccc(S(=O)(=O)N2CCN(CC(=O)Nc3ccccc3Cl)CC2)cc1,8525,2,8,0,1,.,.,.
Nc1nc(SCC(=O)Nc2cc(-c3ccccc3)nn2-c2ccccc2)n[nH]1,5643,?,7,-8,40*,1,-3,-3
COCCn1c(C)cc(O)c([C@H](c2ccccc2F)N2CCN(c3ccccn3)CC2)c1=O,.,.,.,-18,.,.,.,.
O=C(C1CCN(c2cc(Oc3ccccc3)ncn2)CC1)N1CCc2ccccc2C1,.,.,.,4,.,.,.,.
COc1ccccc1CNC(=O)C(=O)NCCCN1CCCC1=O,.,.,.,1,.,.,.,.
CC(C)c1ccc(OCC(=O)Nc2ccncc2)cc1,3498,1,15,-2,43*,-2,-1,5
Cc1ccc(OCC2Cn3c(nc4c3c(=O)[nH]c(=O)n4C)O2)cc1C (stereo not given),3017,2,31*,-11,14,-1,-10,2
O=C(Nc1ccc(Br)cc1F)c1cccnc1,2648,0,0,12,-5,.,.,.
Cc1nn(Cc2ccc([N+](=O)[O-])cc2)c(=O)n1N(C)c1ncc(C(F)(F)F)cc1Cl,4593,0,-4,3,38*,1,3,0
Cc1cccc(C)c1NC(=O)C1CC(=O)N(C(C)C)C1 (stereo not given),3715,3,5,-11,35*,-1,-2,-1
O=C(NCc1ccc(F)cc1)C1(c2cccs2)CCCC1,.,.,.,-20,.,.,.,.
Cc1cc(C)cc(N2CCN(C(=O)c3ccc(Cl)cc3)CC2)c1,.,.,.,-5,.,.,.,.
O=C(O)c1ccc(NS(=O)(=O)c2cccc(C(=O)Nc3cccc(C(=O)O)c3)c2)cc1,3557,-1,1,-12,-10,0,-1,-2
COC(=O)N1CCc2ccc(NC(=O)Nc3cc(Cl)ccc3OC)cc2C1,.,.,.,10,.,.,.,.
COCCNC(=O)c1sc2ncn(CC(=O)Nc3ccc(C)c(Cl)c3)c(=O)c2c1C,2017,0,1,2,-6,.,.,.
COc1ccc(C(CNC(=O)c2cccc(S(=O)(=O)Nc3ccccc3OC)c2)N2CCCCC2)cc1 (stereo not given),7054,-3,-3,3,5,.,.,.
Cc1ccc(C)c(S(=O)(=O)N[C@@H](C)C(=O)Nc2ccc(-c3nc4ccccc4s3)cc2)c1,.,.,.,-5,.,.,.,.
CC(=O)CSc1nnc(-c2ccc(S(=O)(=O)N3CCCC3)cc2)n1C,3870,1,31*,-7,-10,1,1,2
O=C(Nc1ccc(F)cc1F)c1cccn1-c1ncc(C(F)(F)F)cc1Cl,10426,-1,-1,-7,-8,.,.,.
O=S(=O)(Nc1cc2nc3ccccc3nc2n1Cc1ccccc1)c1ccc(Cl)cc1,2849,33*,9,15,-11,14,-1,4
Cc1cc(N2C(=O)C(O)=C(C(=O)c3cccs3)C2c2ccc(F)cc2)no1 (stereo not given),5894,0,-6,-4,-2,.,.,.
